This passage reports growth results from PubChem BioAssay (NCI).

The structures appear in SMILES notation. Compounds without any hit were thinned out: in the full panel of roughly 83,000, 20% have a hit.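 Cells were grown in 96-well plates and exposed to the test compound at a single concentration for 48 hours; results are reported as percent growth, with values below 10 considered active.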 Unmarked numbers belong to inactive results. Calls of active or inactive are those of the source.

Assay in all cases: NCI-60 one-dose screen, 48 h (100 = growth as untreated, 0 = no growth, -100 = all killed)
One assay has as its system SR leukemia. To be noted: 10 µM unless noted.
In the next assay the test system is RPMI-8226 leukemia. To be noted: 10 µM.
Another assay concerns OVCAR-8 ovarian. The following applies: 10 µM unless noted.
The subject of the next assay is OVCAR-5 ovarian. To be noted: 10 µM unless noted.
The test system of a further assay is OVCAR-4 ovarian. To be noted: 10 µM unless noted.
Another assay concerns SK-OV-3 ovarian. The following applies: 10 µM.
The subject of a further assay is IGROV1 ovarian. The following applies: 10 µM unless noted.
A further assay deals with OVCAR-3 ovarian. To be noted: 10 µM unless noted.
The test system of another assay is HS 578T breast. The following applies: 10 µM unless noted.
A further assay has as its system NCI/ADR-RES ovarian. The following applies: 10 µM unless noted.

For the molecule `CN1CCc2c(c3ccccc3c3ccccc23)C1`, the growth in the assay with SR leukemia was 20.5%; in the assay with RPMI-8226 leukemia, 50.8%; in the assay on OVCAR-8 ovarian, 37.3%; in the assay on OVCAR-5 ovarian, 60%; in the assay with OVCAR-4 ovarian it was 82.1%; in the assay on SK-OV-3 ovarian, 63%. The growth with IGROV1 ovarian was 61.4%; in the assay with OVCAR-3 ovarian, 63.7%; in the assay with HS 578T breast, 82.4%; with NCI/ADR-RES ovarian, 45%.
With `COc1ccc(-c2csc3c2-n2cccc2C3=O)cc1O`, the growth with SR leukemia was -6.8% (active); in the assay on RPMI-8226 leukemia, -19.8% (active); with OVCAR-8 ovarian, 5.09% (active); in the assay on OVCAR-5 ovarian, 84.5%; with OVCAR-4 ovarian it was 37.4%; in the assay on SK-OV-3 ovarian, 1.75% (active). The growth in the assay with IGROV1 ovarian was 20.3%; in the assay with OVCAR-3 ovarian it was -38.7% (active); in the assay with HS 578T breast, 32.7%; in the assay with NCI/ADR-RES ovarian, -25.4% (active).
Take `CC1(C)N=C(N)N=C(N)N1c1cccc(OCCOc2cccc([N+](=O)[O-])c2)c1`: the growth in the assay on SR leukemia is 15.9%; with RPMI-8226 leukemia it was 52.4%; in the assay with OVCAR-8 ovarian, 105%; with OVCAR-5 ovarian, 32%; with OVCAR-4 ovarian, 81.3%; in the assay on SK-OV-3 ovarian it was 70%. The growth in the assay on IGROV1 ovarian is 29.7%; in the assay with OVCAR-3 ovarian it was 45.3%; in the assay on HS 578T breast it was 82%; with NCI/ADR-RES ovarian it was 107%.
Regarding `Cc1nn(CC(=O)O)c2c1C(=O)CC(C)(C)C2`, the growth was 89.1% with SR leukemia; 99.2% with RPMI-8226 leukemia; 104% in the assay with OVCAR-8 ovarian; 91.2% with OVCAR-5 ovarian; 101% with OVCAR-4 ovarian; 101% in the assay on SK-OV-3 ovarian. In addition, the growth with IGROV1 ovarian is 94.1%; in the assay with OVCAR-3 ovarian, 110%; with HS 578T breast, 102%; in the assay with NCI/ADR-RES ovarian, 99.5%.
In the case of `COc1ccc2c(c1)c(=O)oc1c(C)c(OCC(C)=O)ccc12`, the growth with SR leukemia was 116%; with RPMI-8226 leukemia, 92.6%; with OVCAR-8 ovarian it was 96.3%; in the assay with OVCAR-5 ovarian it was 86.9%; in the assay on OVCAR-4 ovarian, 93.6%; with SK-OV-3 ovarian, 110%. Moreover, the growth in the assay on IGROV1 ovarian is 111%; in the assay on OVCAR-3 ovarian it was 109%; in the assay with HS 578T breast, 33.6%; in the assay with NCI/ADR-RES ovarian, 97.6%.
Consider `O=c1nc(NO)[nH]c(=O)n1Cc1ccccc1`, for which the growth in the assay with SR leukemia is 107%; in the assay with RPMI-8226 leukemia, 104%; in the assay on OVCAR-8 ovarian, 104%; in the assay on OVCAR-5 ovarian it was 101%; in the assay on OVCAR-4 ovarian, 97%; in the assay with SK-OV-3 ovarian, 99.3%. The growth in the assay on IGROV1 ovarian was 106%; in the assay on OVCAR-3 ovarian, 120%; with HS 578T breast, 100%; with NCI/ADR-RES ovarian, 105%.
On to `FC(F)(F)c1cc(CNc2ncc(Br)c(Cl)n2)cc(C(F)(F)F)c1`, for which the growth was 85.8% in the assay with SR leukemia; 88.5% in the assay on RPMI-8226 leukemia; 101% in the assay on OVCAR-8 ovarian; 102% in the assay on OVCAR-5 ovarian; 102% with OVCAR-4 ovarian; 92.5% with SK-OV-3 ovarian. The growth in the assay with IGROV1 ovarian is 91.7%; with OVCAR-3 ovarian, 120%; in the assay with HS 578T breast, 99.4%; in the assay on NCI/ADR-RES ovarian it was 93.2%.
With `Cn1cc(C(=O)NCCC(=N)N)cc1NC(=O)CN=C(N)N`, the growth in the assay on SR leukemia was 104%; in the assay with RPMI-8226 leukemia, 110%; in the assay with OVCAR-8 ovarian it was 106%; with OVCAR-5 ovarian it was 88.9%; with OVCAR-4 ovarian, 105%; in the assay on SK-OV-3 ovarian it was 110%. Moreover, the growth in the assay on IGROV1 ovarian was 106%; with OVCAR-3 ovarian, 112%; in the assay on HS 578T breast, 92.4%; with NCI/ADR-RES ovarian it was 94.2%.
Regarding `NC(=O)c1nc2c([nH]c1=O)CCCC2`, the growth in the assay with SR leukemia is 100%; in the assay with RPMI-8226 leukemia, 96.5%; in the assay with OVCAR-8 ovarian, 106%; with OVCAR-5 ovarian, 117%; in the assay with OVCAR-4 ovarian, 109%; in the assay with SK-OV-3 ovarian it was 94.7%. In addition, the growth in the assay with IGROV1 ovarian is 115%; in the assay on OVCAR-3 ovarian, 108%; in the assay on HS 578T breast, 109%; in the assay with NCI/ADR-RES ovarian, 105%.
Regarding `Cc1nc2cc(Nc3nc(N4CCCCC4)nc(N4CCOCC4)n3)ccc2n1Cc1ccccc1`, the growth in the assay on SR leukemia is 25.2%; with RPMI-8226 leukemia it was 17.7%; in the assay with OVCAR-8 ovarian it was 27.6%; with OVCAR-5 ovarian, 55.8%; in the assay on OVCAR-4 ovarian, -63.9% (active); in the assay on SK-OV-3 ovarian, 39.8%. For the same molecule, the growth is 47% in the assay on IGROV1 ovarian, -3.53% (active) with OVCAR-3 ovarian, 34.6% with HS 578T breast and 27% with NCI/ADR-RES ovarian.
With `O=C(Nc1nc2ccccc2[nH]1)C(=O)Nc1nc2ccccc2[nH]1`, the growth in the assay on SR leukemia is 89.6%; with RPMI-8226 leukemia, 90.8%; in the assay on OVCAR-8 ovarian, 102%; with OVCAR-5 ovarian it was 88.6%; in the assay on OVCAR-4 ovarian, 96.3%; with SK-OV-3 ovarian, 108%. The growth in the assay on IGROV1 ovarian was 81.9%; in the assay with OVCAR-3 ovarian, 101%; in the assay with HS 578T breast, 105%; in the assay with NCI/ADR-RES ovarian it was 98.7%.
`O=C1c2ccccc2-c2cn(Cc3ccccc3)c3cccc(c23)C1c1cccnc1` (stereo not given): the growth in the assay with SR leukemia is 8.31% (active); in the assay with RPMI-8226 leukemia it was 64.5%; with OVCAR-8 ovarian it was 57.9%; in the assay with OVCAR-5 ovarian, 75.9%; with OVCAR-4 ovarian it was 64.3%; with SK-OV-3 ovarian, 37.6%. For the same molecule, the growth in the assay on IGROV1 ovarian was 54.5%; in the assay with OVCAR-3 ovarian it was 2.21% (active); in the assay with HS 578T breast it was 78.1%; in the assay with NCI/ADR-RES ovarian, 26.5%.
Consider `COc1cc(/C=C/C(=O)CC(=O)/C=C/c2cc(Br)c(OC)c(OC)c2)cc(Br)c1OC`, for which the growth with SR leukemia was 49.6%; in the assay with RPMI-8226 leukemia it was 116%; in the assay with OVCAR-8 ovarian, 102%; in the assay on OVCAR-5 ovarian, 99.1%; in the assay with OVCAR-4 ovarian, 103%; with SK-OV-3 ovarian it was 96.6%. Further, the growth in the assay on IGROV1 ovarian was 109%; with OVCAR-3 ovarian, 102%; in the assay with HS 578T breast it was 113%; with NCI/ADR-RES ovarian, 99.3%.
Take `Cn1c2ccccc2c2nn(Cc3ccccc3)c(=O)nc21`: the growth in the assay on SR leukemia was 97.7%; with RPMI-8226 leukemia it was 101%; in the assay on OVCAR-8 ovarian it was 107%; in the assay on OVCAR-5 ovarian, 92.8%; in the assay on OVCAR-4 ovarian it was 111%; in the assay with SK-OV-3 ovarian it was 105%. The growth with IGROV1 ovarian was 120%; with OVCAR-3 ovarian, 107%; with HS 578T breast, 106%; in the assay with NCI/ADR-RES ovarian, 109%.
